From PubChem BioAssay (Tox21)
Where “and” joins values, the source holds several entries; their conditions need not be identical. Equal values may be shown once. Unmarked numbers belong to inactive results. Records with an inconclusive call do not appear. A call without a number means that no potency is given here. Calls of active or inactive are those of the source. Unless noted, calls follow the shape of the dose curve; as a rule, active = well fitted curve in the direction sought with a large enough effect in the repeat runs; inconclusive = weak or mixed curves; inactive = no such curve, though single readings can be large; an effect the other way counts as inactive or inconclusive.

Legend:
[1] = qHTS assay to identify small molecule agonists of the androgen receptor (AR) signaling pathway in the presence of an antagonist - cell viability counter screen (AID 1259379); also: nearly all actives have a fitted effect of over 25% in size; also: potency is read from the fitted curve at half-maximal effect;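 as to activity change, negative = cytotoxicity: MDA-kb2 human breast cancer cells carrying an MMTV luciferase reporter; series mostly up to about 92 µM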
How it was run: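 Cells: MDA-kb2 (MMTV-luc, AR and GR elements), 3,000/well, 5 hr settle. Added: nilutamide 3.0uM final, then compounds (15 conc.). Incubation: 16 hr, 37C, no CO2. Read-out: CellTiter-Fluor, 1 hr, fluorescence.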

[2] = qHTS assay to identify small molecule agonists of the estrogen receptor beta (ER-beta) signaling pathway - cell viability counter screen (AID 1259380); also: nearly all actives have a fitted effect of over 30% in size; also: potency is read from the fitted curve at half-maximal effect
How it was run: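 HEK293T ER-beta-UAS-bla; 2% CS-FBS; 6 hr pre-plate, 16 hr cpd at 37C/5% CO2; LiveBLAzer read first, then CellTiter-Glo 30 min RT, luminescence.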

[3] = qHTS assay to identify small molecule antagonists of the estrogen receptor beta (ER-beta) signaling pathway - cell viability counter screen (AID 1259382); also: nearly all actives have a fitted effect of over 55% in size; also: potency is read from the fitted curve at half-maximal effect;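 as to activity change, negative = cytotoxicity: HEK293T cells carrying ER-beta-UAS-bla reporter stimulated with estradiol; series mostly up to about 92 µM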
How it was run: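 Cells: ER-beta-UAS-bla HEK293T, 2,000/well, 2% CS-FBS, 6 hr settle. Cpd + E2 (1nM final), 16 hr, 37C/5% CO2. Bla FRET substrate 2 hr RT, then CellTiter-Glo 30 min RT, luminescence.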

[4] = qHTS assay to identify small molecule agonists or antagonists of the thyroid stimulating hormone receptor (TSHR) signaling pathway - wild type cell line counter screen (AID 1259384; calls by dose curve)
How it was run: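 Wild-type HEK293 cells were plated 18 h at 37 C/5% CO2, pin-dosed with compound plus Ro20-1724 medium, held 30 min at room temperature, then given cAMP-d2 and anti-cAMP-cryptate; fluorescence was read after 1 h. Fifteen concentrations, triplicate.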

[5] = biological target: Thyrotropin receptor (Homo sapiens) (UniProt P16473); assay: qHTS assay to identify small molecule antagonists of the thyroid stimulating hormone receptor (TSHR) signaling pathway (AID 1259385; calls by dose curve; also: nearly all actives have a fitted effect of over 20% in size)
How it was run: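 TSHR-HEK293 cells were plated and held 18 h at 37C/5% CO2, then given compound plus Ro20-1724 and stimulated with TSH at 1.5 ng/mL final. After 30 min at room temperature, cAMP was detected with cAMP-d2/anti-cAMP-cryptate (1 h) by fluorescence.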

[6] = qHTS assay to identify small molecule agonists of the estrogen receptor alpha (ER-alpha) signaling pathway in the presence of an antagonist - cell viability counter screen (AID 1259386);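 also: series mostly up to about 92 µM; cells exposed to compounds for 22 h at 37 °C before the viability read; nearly all actives have a fitted effect of over 30% in size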
How it was run: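 VM7Luc4E2, stripped-serum pre-culture 5 d; 24hr plating; +ICI-182,780 10.0nM final; cpds 15 conc, 22hr, 37C/5% CO2; CellTiter-Fluor added at 21hr, fluorescence 1hr later.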

[7] = biological target: Progesterone receptor (Homo sapiens) (UniProt P06401); assay: qHTS assay to identify small molecule agonists of the progesterone receptor (PR) signaling pathway (AID 1346784; calls by dose curve; also: nearly all actives have a fitted effect of over 30% in size)
How it was run: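 PR-UAS-bla HEK 293T cells (beta-lactamase reporter under UAS) in 2% charcoal-stripped FBS, dosed with 23 nL compound after 6 hr, incubated 16hr at 37C. LiveBLAzer B/G FRET substrate added, fluorescence read after 2 hours.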

[8] = biological target: Progesterone receptor (Homo sapiens) (UniProt P06401); assay: qHTS assay to identify small molecule antagonists of the progesterone receptor (PR) signaling pathway (AID 1346795; active = well fitted inhibition curve with a large enough effect in the signal ratio in the repeat runs, not every such curve was filed as active; the % refers to the signal ratio; also: potency is read from the fitted curve at half-maximal effect)
How it was run: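 PR-UAS-bla HEK293T cells with beta-lactamase reporter under UAS control, in 2% charcoal-stripped FBS, treated with compounds plus 1 nM promegestone (R5020, final) for 16 hr at 37C. Read-out: FRET beta-lactamase substrate fluorescence after 2 hr at room temperature.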

[9] = qHTS assay to identify small molecule antagonists of the progesterone receptor (PR) signaling pathway - cell viability counter screen (AID 1346798); also: nearly all actives have a fitted effect of over 50% in size; also: potency is read from the fitted curve at half-maximal effect; as to activity change, negative = cytotoxicity: series mostly up to about 92 µM
How it was run: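 PR-UAS-bla HEK293T cells, 3,000/well in 2% charcoal-stripped FBS medium, dosed with compounds plus R5020 agonist and incubated 16 h at 37C. Viability then measured in the same wells by CellTiter-Glo luminescence after 30 min at RT.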

[10] = qHTS assay to identify small molecule agonists of the progesterone receptor (PR) signaling pathway - cell viability counter screen (AID 1346799; calls by dose curve; also: nearly all actives have a fitted effect of over 45% in size; also: potency is read from the fitted curve at half-maximal effect)
How it was run: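 Counter screen in the PR-UAS-bla HEK293T wells (2% charcoal-stripped FBS, 16 h compound exposure at 37 C) after the bla read. CellTiter-Glo added, 30 min at room temperature, luminescence read as cell viability.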

[11] = qHTS assay to identify small molecule antagonists of the TGF-beta/Smad signaling pathway - cell viability counter screen (AID 1346824); also: nearly all actives have a fitted effect of over 50% in size
How it was run: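 SBE-bla HEK 293T cells were plated overnight at 37 C, then given compounds in DMSO plus TGF-beta1 (added as 0.25 ng/mL solution) for 5 hr. After the bla read, CellTiter-Glo was added to the same wells and luminescence read after 30 min at room temperature.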

[12] = qHTS assay to identify small molecule agonists of the TGF-beta/Smad signaling pathway - cell viability counter screen (AID 1346829); also: top concentration of the series differs between compounds; nearly all actives have a fitted effect of over 45% in size
How it was run: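 Tox21 qHTS format: SBE-bla HEK 293T cells treated with DMSO-dissolved compounds for 5 hr; CellTiter-Glo luminescence after 30 min at room temperature.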

[13] = qHTS assay to identify small molecule agonists of the TGF-beta/Smad signaling pathway (AID 1346859; active = well fitted activation curve with a large enough effect in the signal ratio in the repeat runs, not every such curve was filed as active; the % refers to the signal ratio; also: series mostly up to about 77 µM)
How it was run: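 SBE-bla HEK293T cells plated overnight, then compound exposure for 5 h at 37 C. Beta-lactamase reporter read with LiveBLAzer B/G FRET substrate after 2 h at room temperature, fluorescence at 405 nm excitation, 460/530 nm emission.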

[14] = biological target: Thyrotropin-releasing hormone receptor (Homo sapiens) (UniProt P34981); assay: qHTS assay to identify small molecule antagonists of the thyrotropin-releasing hormone receptor (TRHR) signaling pathway (AID 1346877; active = well fitted inhibition curve with a large enough effect in the repeat runs, not every such curve was filed as active; also: potency is read from the fitted curve at half-maximal effect; as to activity, negative = inhibition: series mostly up to about 51 µM)
How it was run: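 Intracellular calcium fluorescence, read kinetically every second over 3 min, reports TRH-evoked signalling in HEK293 cells carrying TRHR. Test compounds were added 5 min ahead of a 1 nM TRH challenge.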

[15] = biological target: Thyrotropin-releasing hormone receptor (Homo sapiens) (UniProt P34981); assay: qHTS assay to identify small molecule agonists of the thyrotropin-releasing hormone receptor (TRHR) signaling pathway (AID 1346891; calls by dose curve; also: series mostly up to about 58 µM)
How it was run: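 HEK293 cells expressing TRHR plated 18 h at 37 C/5% CO2, calcium dye-loaded 2 h at 37 C, then compound added (agonist mode); kinetic calcium fluorescence read 3 min at 1 s intervals; 15 concentrations in triplicate.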

[16] = Human pregnane X receptor (PXR) small molecule agonists, qHTS cell viability counter screen (AID 1346977); also: nearly all actives have a fitted effect of over 50% in size; also: potency is read from the fitted curve at half-maximal effect
How it was run: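 PXR-Luc HepG2 cells (2,000/well, 5% charcoal-stripped FBS) preincubated 5 hr, then exposed to compounds 24 hr at 37 C. Viability read in the same wells by CellTiter-Fluor fluorescence, reagent added at 23 hr, 1 hr incubation.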

[17] = biological target: Androgen receptor (Homo sapiens) (UniProt P10275); assay: qHTS assay to identify small molecule agonists of the androgen receptor (AR) signaling pathway in the presence of an antagonist (AID 1259381; calls by dose curve; also: nearly all actives have a fitted effect of over 15% in size)
How it was run: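 MDA-kb2 cells, 3,000/well, rested 5hr at 37C/0% CO2 → nilutamide 3.0uM final or buffer → compounds, 15 conc. → 16hr at 37C → ONE-Glo, 30min RT → luminescence.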

[18] = biological target: Estrogen receptor (Homo sapiens) (UniProt P03372); assay: qHTS assay to identify small molecule agonists of the estrogen receptor alpha (ER-alpha) signaling pathway in the presence of an antagonist (AID 1259383; calls by dose curve; also: top concentration of the series differs between compounds; nearly all actives have a fitted effect of over 15% in size)
How it was run: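 VM7Luc4E2, endog. ER-alpha + 4×ERE-luc; charcoal-stripped FBS, phenol red-free, 5 d; 24hr plating; +10.0nM ICI-182,780 (final); cpds 15 conc, 22hr, 37C/5% CO2; ONE-Glo luminescence.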

Sequence of Progesterone receptor (Homo sapiens) (P06401 whole entry, looked up): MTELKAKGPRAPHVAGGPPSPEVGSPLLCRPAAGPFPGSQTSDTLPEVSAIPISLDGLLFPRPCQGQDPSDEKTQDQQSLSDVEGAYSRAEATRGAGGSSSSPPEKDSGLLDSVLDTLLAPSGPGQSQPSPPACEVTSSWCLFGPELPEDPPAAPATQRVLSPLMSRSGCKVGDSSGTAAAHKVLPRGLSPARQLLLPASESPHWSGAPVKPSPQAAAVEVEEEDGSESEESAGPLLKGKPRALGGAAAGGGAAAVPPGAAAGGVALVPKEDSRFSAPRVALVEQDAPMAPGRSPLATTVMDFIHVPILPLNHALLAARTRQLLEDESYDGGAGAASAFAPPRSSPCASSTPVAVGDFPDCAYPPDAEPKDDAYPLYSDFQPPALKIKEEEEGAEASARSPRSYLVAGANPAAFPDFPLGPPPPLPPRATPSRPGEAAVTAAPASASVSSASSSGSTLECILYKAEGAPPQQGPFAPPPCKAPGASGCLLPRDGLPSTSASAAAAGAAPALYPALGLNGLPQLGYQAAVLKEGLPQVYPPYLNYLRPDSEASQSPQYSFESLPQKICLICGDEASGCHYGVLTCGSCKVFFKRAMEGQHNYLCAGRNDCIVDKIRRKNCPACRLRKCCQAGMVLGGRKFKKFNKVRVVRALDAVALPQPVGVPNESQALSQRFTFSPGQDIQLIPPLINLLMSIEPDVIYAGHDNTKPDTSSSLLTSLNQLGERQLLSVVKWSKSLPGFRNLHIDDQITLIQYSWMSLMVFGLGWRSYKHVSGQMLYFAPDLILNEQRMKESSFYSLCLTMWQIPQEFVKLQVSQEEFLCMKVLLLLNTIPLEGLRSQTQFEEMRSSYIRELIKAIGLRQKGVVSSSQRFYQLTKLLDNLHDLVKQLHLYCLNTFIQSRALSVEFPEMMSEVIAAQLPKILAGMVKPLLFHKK
Sequence of Thyrotropin-releasing hormone receptor (Homo sapiens) (P34981 whole entry, looked up): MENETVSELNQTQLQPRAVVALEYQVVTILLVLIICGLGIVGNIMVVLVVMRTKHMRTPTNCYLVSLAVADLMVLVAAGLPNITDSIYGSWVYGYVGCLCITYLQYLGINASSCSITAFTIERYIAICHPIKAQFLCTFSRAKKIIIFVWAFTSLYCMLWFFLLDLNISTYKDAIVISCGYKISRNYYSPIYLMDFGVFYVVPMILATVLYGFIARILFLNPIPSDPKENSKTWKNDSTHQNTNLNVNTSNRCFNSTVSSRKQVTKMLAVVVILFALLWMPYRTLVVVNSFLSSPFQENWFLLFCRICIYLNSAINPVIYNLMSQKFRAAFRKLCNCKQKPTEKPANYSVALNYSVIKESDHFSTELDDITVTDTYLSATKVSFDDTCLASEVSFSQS
Sequence of Thyrotropin receptor (Homo sapiens) (P16473 whole entry, looked up): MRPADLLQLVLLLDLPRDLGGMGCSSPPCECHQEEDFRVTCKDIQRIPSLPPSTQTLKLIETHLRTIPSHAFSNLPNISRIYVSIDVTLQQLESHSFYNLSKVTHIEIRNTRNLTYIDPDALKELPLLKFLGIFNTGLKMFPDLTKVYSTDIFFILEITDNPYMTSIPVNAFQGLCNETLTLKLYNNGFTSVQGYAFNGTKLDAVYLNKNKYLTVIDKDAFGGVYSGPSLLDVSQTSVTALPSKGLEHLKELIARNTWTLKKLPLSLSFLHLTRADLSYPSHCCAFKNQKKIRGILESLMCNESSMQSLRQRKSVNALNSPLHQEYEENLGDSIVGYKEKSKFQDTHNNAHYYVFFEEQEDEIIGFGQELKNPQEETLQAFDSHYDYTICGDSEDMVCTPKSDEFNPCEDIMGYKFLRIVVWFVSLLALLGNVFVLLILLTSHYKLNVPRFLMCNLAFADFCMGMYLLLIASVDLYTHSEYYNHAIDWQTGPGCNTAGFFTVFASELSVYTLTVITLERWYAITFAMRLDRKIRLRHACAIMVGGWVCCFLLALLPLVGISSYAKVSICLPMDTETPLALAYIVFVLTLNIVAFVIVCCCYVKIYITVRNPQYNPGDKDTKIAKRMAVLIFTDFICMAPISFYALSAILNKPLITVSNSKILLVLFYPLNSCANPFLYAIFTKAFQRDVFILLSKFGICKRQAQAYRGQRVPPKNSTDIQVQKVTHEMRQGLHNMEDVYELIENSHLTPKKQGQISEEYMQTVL
Sequence of Androgen receptor (Homo sapiens) (P10275 whole entry, looked up): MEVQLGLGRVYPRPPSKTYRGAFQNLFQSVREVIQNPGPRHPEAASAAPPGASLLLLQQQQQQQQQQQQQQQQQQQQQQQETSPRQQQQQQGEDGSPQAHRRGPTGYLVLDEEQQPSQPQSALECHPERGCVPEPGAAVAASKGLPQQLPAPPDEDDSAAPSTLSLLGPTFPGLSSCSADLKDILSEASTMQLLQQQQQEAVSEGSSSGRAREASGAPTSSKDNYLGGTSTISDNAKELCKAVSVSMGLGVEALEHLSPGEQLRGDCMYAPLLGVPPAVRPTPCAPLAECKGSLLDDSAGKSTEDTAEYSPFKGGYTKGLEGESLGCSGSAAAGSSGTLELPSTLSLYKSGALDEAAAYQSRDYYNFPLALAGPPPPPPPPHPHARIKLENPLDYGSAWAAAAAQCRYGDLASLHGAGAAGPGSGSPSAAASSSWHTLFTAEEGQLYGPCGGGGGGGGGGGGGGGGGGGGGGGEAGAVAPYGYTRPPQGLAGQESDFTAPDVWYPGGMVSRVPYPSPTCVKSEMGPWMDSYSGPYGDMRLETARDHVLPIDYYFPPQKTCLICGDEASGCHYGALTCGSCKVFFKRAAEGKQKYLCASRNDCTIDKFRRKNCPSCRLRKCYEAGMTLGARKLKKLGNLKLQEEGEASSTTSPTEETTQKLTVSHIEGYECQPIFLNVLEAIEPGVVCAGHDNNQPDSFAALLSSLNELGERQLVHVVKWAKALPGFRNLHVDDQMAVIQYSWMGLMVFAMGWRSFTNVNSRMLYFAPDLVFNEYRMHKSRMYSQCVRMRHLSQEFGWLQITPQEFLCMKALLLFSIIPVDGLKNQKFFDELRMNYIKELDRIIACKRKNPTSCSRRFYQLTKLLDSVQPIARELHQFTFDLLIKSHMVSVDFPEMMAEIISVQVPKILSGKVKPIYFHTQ
Sequence of Estrogen receptor (Homo sapiens) (P03372 whole entry, looked up): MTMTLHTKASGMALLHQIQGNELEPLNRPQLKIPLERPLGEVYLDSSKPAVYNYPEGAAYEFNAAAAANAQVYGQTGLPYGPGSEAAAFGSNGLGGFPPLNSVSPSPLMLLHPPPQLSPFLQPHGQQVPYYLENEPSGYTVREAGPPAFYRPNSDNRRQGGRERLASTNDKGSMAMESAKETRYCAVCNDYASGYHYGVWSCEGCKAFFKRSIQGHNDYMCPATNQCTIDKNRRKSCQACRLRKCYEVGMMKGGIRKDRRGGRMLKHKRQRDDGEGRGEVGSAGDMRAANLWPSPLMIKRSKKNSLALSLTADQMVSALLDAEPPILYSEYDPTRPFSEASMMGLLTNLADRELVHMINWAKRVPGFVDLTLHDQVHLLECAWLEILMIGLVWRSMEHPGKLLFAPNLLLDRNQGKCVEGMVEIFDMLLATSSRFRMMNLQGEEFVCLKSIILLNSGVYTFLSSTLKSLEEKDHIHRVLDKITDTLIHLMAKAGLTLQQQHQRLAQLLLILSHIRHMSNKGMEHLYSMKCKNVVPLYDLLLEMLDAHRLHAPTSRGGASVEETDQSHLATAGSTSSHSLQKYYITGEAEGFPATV

CC(C)c1ccccc1N
Potency [1]: inactive | Potency [2]: inactive | Potency [3]: inactive | outcome [4]: inactive | Potency [5]: inactive | Potency [6]: inactive | outcome [7]: inactive | Potency [8]: inactive | Potency [9]: inactive | Potency [10]: inactive | Potency [11]: inactive | Potency [12]: inactive | Potency [13]: inactive | Potency [14]: inactive | Potency [15]: inactive | Potency [16]: inactive

CC(C)(c1cc(Br)c(O)c(Br)c1)c1cc(Br)c(O)c(Br)c1
Potency [1]: inactive | Potency [2]: 68.3 µM (active) and 68.4 µM (active) | Potency [3]: 68.4 µM (active) | outcome [4]: inactive | Potency [5]: inactive | Potency [6]: inactive | Potency [8]: 13.6 µM (active) and 17.2 µM (active) | Potency [12]: inactive | Potency [13]: inactive | Potency [14]: 33.8 µM (active) | Potency [15]: inactive | Potency [16]: inactive

Brc1ccccc1-c1ccccc1
Potency [1]: inactive | Potency [3]: inactive | outcome [4]: inactive | Potency [6]: inactive | Potency [13]: inactive | Potency [14]: inactive | Potency [15]: inactive

SCCCCCCCCS
Potency [1]: inactive | Potency [2]: inactive | Potency [3]: inactive | outcome [4]: inactive | Potency [5]: inactive | Potency [6]: inactive | outcome [7]: inactive | Potency [8]: inactive | Potency [9]: inactive | Potency [10]: inactive | Potency [11]: inactive | Potency [12]: inactive | Potency [13]: inactive | Potency [14]: inactive | Potency [15]: inactive | Potency [16]: inactive

CCCCCCCCCCCCCCCCCO
activity change, negative = cytotoxicity [1]: 1.97% [at 19 µM] | activation [17]: -1.33% [at 19 µM] | activity change, negative = cytotoxicity [3]: 3.37% [at 19 µM] | activation [18]: -1.67% [at 19 µM] | activity change, negative = cytotoxicity [6]: 2.39% [at 19 µM] | activation [7]: -3.68% [at 19 µM] | activity change, negative = inhibition [8]: 1.26% [at 18.9 µM] | activity change, negative = cytotoxicity [9]: -7.24% [at 18.9 µM] | activity change, negative = cytotoxicity [10]: -18.8% [at 19 µM] | activation [13]: -0.867% [at 15.8 µM] | activity, negative = inhibition [14]: 0.827% [at 10.5 µM] | activation [15]: 0.0338% [at 11.8 µM] | activity change, negative = cytotoxicity [16]: 3.58% [at 19 µM]

CO[Si](CCCNCCNCCN)(OC)OC
Potency [1]: inactive | Potency [2]: inactive | Potency [3]: inactive | outcome [4]: inactive | Potency [5]: inactive | Potency [6]: inactive | outcome [7]: inactive | Potency [8]: inactive | Potency [9]: inactive | Potency [11]: inactive | Potency [12]: inactive | Potency [13]: inactive | Potency [14]: inactive | Potency [15]: inactive | Potency [16]: inactive

CCCCCCCCCCCC(=O)N(CC)CC
Potency [1]: inactive | Potency [2]: inactive | Potency [3]: inactive | outcome [4]: inactive | Potency [6]: inactive | Potency [9]: inactive | Potency [10]: inactive | Potency [12]: inactive | Potency [13]: inactive | Potency [14]: inactive | Potency [15]: inactive

Cc1c(-c2ccc(O)cc2)n(Cc2ccc(OCCN3CCCCCC3)cc2)c2ccc(O)cc12
Potency [1]: 29.8 µM (active) | Potency [2]: 29.8 µM (active) | Potency [3]: 26.6 µM (active) | Potency [6]: inactive | Potency [9]: 33.5 µM (active) | Potency [10]: 29.8 µM (active) | Potency [16]: 23.7 µM (active)

O=C(O)CCn1c2c(c3ccccc31)C[C@H](NS(=O)(=O)c1ccc(F)cc1)CC2
Potency [1]: inactive | Potency [2]: inactive | Potency [3]: inactive | Potency [9]: inactive | Potency [10]: inactive | Potency [12]: inactive | Potency [16]: inactive
